An excerpt weighted towards active compounds, which were near 3% of everything screened.
SENP6 block = SENP6 protease inhibitors, primary screen, biochemical, luminescence, uHTS | Sentrin-specific protease 6 (Homo sapiens), Q9GZR1 | Recombinant SENP6 catalytic domain, aminoluciferin luminescence | inhibition, % at 10 µM | 330,000 compounds, 1.8% hits;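 active = inhibition above about 50% at the single tested dose, limit read from the data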
SENP7 block = SENP7 protease inhibitors, primary screen, biochemical, luminescence, uHTS; Sentrin-specific protease 7 (Homo sapiens), Q9BQF6; recombinant SENP7, Z-RLRGG-aminoluciferin luminescence, 40 min; inhibition, % at 5 µM; 330,000 compounds, 1.5% hits; AID 434973, 2010;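 active = inhibition above about 50% at the single test dose, limit read from the data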
Target sequence (Q9BQF6 706-1050 limits assumed): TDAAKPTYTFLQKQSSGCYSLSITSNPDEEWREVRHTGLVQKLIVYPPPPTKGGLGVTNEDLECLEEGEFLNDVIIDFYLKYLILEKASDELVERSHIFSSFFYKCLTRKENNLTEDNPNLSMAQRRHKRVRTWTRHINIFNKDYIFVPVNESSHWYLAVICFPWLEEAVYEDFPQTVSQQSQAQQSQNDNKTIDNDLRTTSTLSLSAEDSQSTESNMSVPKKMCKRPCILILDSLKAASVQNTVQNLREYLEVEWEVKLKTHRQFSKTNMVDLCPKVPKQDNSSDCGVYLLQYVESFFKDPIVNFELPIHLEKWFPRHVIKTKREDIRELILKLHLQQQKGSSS
SENP8 block-1 = human SENP8 protease inhibitors, primary screen, biochemical, fluorescence, Nedd8 protein substrate, uHTS. recombinant SENP8. inhibition, % at 20 µM. 360,000 compounds, 0.64% hits. Sentrin-specific protease 8 (Homo sapiens), Q96LD8. AID 602440, 2012; in the data active = inhibition mostly above about 40%, no sharp cut-off; inactive = mostly below about 27%
TRAIL sens C8 = viability loss with TRAIL in NB7+C8 cells, primary screen, TRAIL sensitizer project, cell-based, ATPlite luminescence | inhibition (viability loss, TRAIL sensitization), % at 10 µM | 360,000 compounds, 1% hits | AID 624354, 2012;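 active = compounds causing at least 50% loss of cell viability in the single-dose screen, relative to plate controls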
SENP8 block-2 = SENP8 protease inhibitors, primary screen, biochemical, luminescence; 330,000 compounds, 1.2% hits; purified SENP8, Z-RLRGG-aminoluciferin cleavage; inhibition, % at 10 µM; in the data active = inhibition above about 50%
PPC-1+TRAIL kill = compounds killing PPC-1 cancer cells with TRAIL present, primary screen, TRAIL potentiator project, ATPLite luminescence, uHTS | PPC-1 cells + TRAIL, ATPLite viability luminescence | cell killing (% activity), % at 4 µM or 5 µM | 220,000 compounds, 0.41% hits | AID 1443, 2008;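 active = cell killing above 50% in the first pass at 4 µM, then a duplicate retest at 5 µM averaging 50% or more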
SENP8 confirm = SENP8 protease inhibitors, retest, confirmation, biochemical, luminescence, single concentration; 6,200 compounds, 40% hits; inhibition, % at 12.5 µM; Recombinant SENP8, Z-RLRGG-aminoluciferin luminescence, 60 min; shares compounds with SENP7 block; AID 488912, 2010;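 active = mean inhibition across replicates above about 50%, limit read from the data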
SENP6 conf = SENP6 protease inhibitors, confirmation, biochemical, luminescence, single concentration; shares compounds with SENP7 block; recombinant SENP6, Z-RLRGG-aminoluciferin luminescence; inhibition, % at 12.5 µM; 6,200 compounds, 58% hits; AID 488915, 2010
SENP7 confirm = SENP7 protease inhibitors, retest, confirmation, biochemical, luminescence, single concentration; 6,200 compounds, 69% hits; shares compounds with SENP7 block; recombinant SENP7, Z-RLRGG-aminoluciferin luminescence, 40 min; inhibition, % at 12.5 µM
Casp3 select = caspase-3 protease inhibitors, confirmation, selectivity assay for SENP inhibitor project, biochemical, single concentration. shares compounds with SENP7 block. purified caspase-3, Z-DEVD-aminoluciferin luminescence, 60 min. inhibition, % at 12.5 µM. 6,200 compounds, 60% hits. AID 488918, 2010;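 active = mean inhibition above about 50%, limit read from the data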
Target sequence (P42574 28-227 limits assumed): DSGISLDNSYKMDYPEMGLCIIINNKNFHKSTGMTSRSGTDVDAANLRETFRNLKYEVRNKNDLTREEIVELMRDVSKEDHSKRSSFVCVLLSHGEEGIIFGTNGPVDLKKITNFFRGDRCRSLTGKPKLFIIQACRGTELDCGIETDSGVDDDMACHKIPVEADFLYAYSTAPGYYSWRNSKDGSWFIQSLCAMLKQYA
Luc interf = luminescence interference (SENP counter-screen); Pre-incubated SENP8/Z-RLRGG-aminoluciferin, luciferase luminescence interference; inhibition, % at 12.5 µM; shares compounds with SENP7 block; AID 488919; 6,200 compounds, 39% hits;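 active = mean inhibition above about 50% when retested at one dose, limit read from the data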
Of the large screens only hits and unclear results are named; the others gave an inactive call (follow-up assays come after a bar, where shown).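 Rule for the calls, unless noted: active = mean inhibition above about 50% in the one-dose retest (limit read from the data); inactive = the rest.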

COc1ccc(N=Cc2c(O)[nH]c3ccccc23)cc1	SENP7 block 67.9, SENP8 block-2 65.9 | SENP8 confirm inactive | SENP6 conf 83.0 | SENP7 confirm 98.8 | Casp3 select 76.2 | Luc interf inactive
Cc1cccc(NCc2ccccc2O)c1C	none
N#C/C(=C\c1ccc(F)c(Cl)c1)S(=O)(=O)c1ccccn1	none
CC1CCC/C(=N/Nc2nc3ccccc3s2)C1 (configuration not stated)	SENP7 block 54, SENP8 block-2 56 | SENP8 confirm inactive | SENP6 conf 68 | SENP7 confirm 88 | Casp3 select inactive | Luc interf 52
Cc1ccc(N=Nc2ccc(O)cc2)c(Br)c1	SENP6 block 64, SENP8 block-2 56 (no result: PPC-1+TRAIL kill) | SENP8 confirm 74 | SENP6 conf 73 | SENP7 confirm 86 | Casp3 select inactive | Luc interf 69
CCCNC(=O)c1oc2ccc3c(c2c1C)C=CC(C)(C)O3	none (no result: PPC-1+TRAIL kill)
Cc1ccnc(NC(=O)c2ccc3c(c2)S(=O)(=O)c2ccccc2C3=O)c1	SENP6 block 87.4, SENP7 block 92.4, SENP8 block-2 84.5 | SENP8 confirm inactive | SENP6 conf inactive | SENP7 confirm 97.1 | Casp3 select 63.7 | Luc interf inactive
CCCN(CC(=O)Nc1ccccc1OC)C(=O)c1ccc(S(=O)(=O)Nc2ccccc2)cc1	none (no result: PPC-1+TRAIL kill)
Cc1nnsc1NC(=O)OCc1ccccc1Cl	SENP6 block 55.1 | SENP8 confirm inactive | SENP6 conf inactive | SENP7 confirm 63.0 | Casp3 select inactive | Luc interf inactive
c1ccc(COc2ccc(CN3CCN(c4ccccn4)CC3)cc2)cc1	SENP6 block 53.7 | SENP8 confirm 58.8 | SENP6 conf 53.2 | SENP7 confirm 71.7 | Casp3 select inactive | Luc interf 66.5
S=C(Nc1ccccn1)c1ccccn1	SENP7 block 84, SENP8 block-2 68 | SENP8 confirm 53 | SENP6 conf 76 | SENP7 confirm 94 | Casp3 select 86 | Luc interf inactive
Nc1c(N=Nc2ccccc2F)c(=O)[nH]n1-c1ccccc1	SENP6 block 80, SENP7 block 77, SENP8 block-2 55 | SENP8 confirm inactive | SENP6 conf inactive | SENP7 confirm 53 | Casp3 select inactive | Luc interf inactive
Cc1oc2c(c1C(=O)c1ccccc1)C(=O)C(=O)c1ccccc1-2	SENP6 block 83, SENP8 block-1 99, TRAIL sens C8 97, SENP8 block-2 65 | SENP8 confirm inactive | SENP6 conf 72 | SENP7 confirm inactive | Casp3 select inactive | Luc interf inactive
COc1cccc2cc(CC(=O)c3ccccc3)c(=O)oc12	none (no result: PPC-1+TRAIL kill)
CC1(C(=O)NS(=O)(=O)c2ccc(Br)cc2)CCN1C(=O)c1cccc(F)c1 (configuration not stated)	none (no result: SENP6 block, SENP7 block, SENP8 block-2, PPC-1+TRAIL kill)
COc1ccc(NCc2nc3ccccc3n2C)cc1	SENP6 block 68.1 (no result: PPC-1+TRAIL kill) | SENP8 confirm 65.2 | SENP6 conf 63.5 | SENP7 confirm 84.7 | Casp3 select 86.6 | Luc interf 70.5
COc1cc(NC(=O)CCl)ccc(=O)c1	none (no result: SENP6 block, SENP7 block, SENP8 block-2, PPC-1+TRAIL kill)
CCCN(CCC)c1ccc(/C=C/c2ccc3cc(OCC)ccc3n2)cc1	none (no result: SENP6 block, SENP7 block, SENP8 block-2)
O=C(CS(=O)(=O)c1ccccc1)c1ccc2c(c1)OCCO2	SENP6 block 57, SENP7 block 51 | SENP8 confirm 63 | SENP6 conf 60 | SENP7 confirm 86 | Casp3 select 82 | Luc interf 65
CC(=O)Nc1ccc(-c2ccnc3c2CC(C)(C(=O)NCc2ccc(N(C)C)cc2)O3)cc1 (configuration not stated)	none (no result: SENP6 block, SENP7 block, SENP8 block-2, PPC-1+TRAIL kill)
Cc1ccc(/C=C2\SC(=S)N(CCCC(=O)N3CCOCC3)C2=O)cc1	SENP6 block 84, SENP7 block 84, SENP8 block-2 84 (no result: PPC-1+TRAIL kill) | SENP8 confirm 90 | SENP6 conf 89 | SENP7 confirm 97 | Casp3 select 72 | Luc interf 75
O=C(c1cc(-c2ccc(F)cc2)nc2ccccc12)N1CCC1	none (no result: PPC-1+TRAIL kill)
COc1ccccc1C(=O)OCCc1ccccc1	none (no result: SENP6 block, SENP7 block, SENP8 block-2, PPC-1+TRAIL kill)
C(=C\c1ccc2ccccc2n1)/c1ccccc1	SENP6 block 98.2, SENP7 block 97.9, TRAIL sens C8 72.8, SENP8 block-2 97.6 | SENP8 confirm 99.3 | SENP6 conf 100.7 | SENP7 confirm 103.9 | Casp3 select 98.6 | Luc interf 97.2
Cc1cc(N(C)C)ccc1N=Nc1ccc2ncccc2c1	SENP6 block 92, SENP7 block 96, SENP8 block-2 92 | SENP8 confirm 90 | SENP6 conf 96 | SENP7 confirm inactive | Casp3 select inactive | Luc interf 56
COc1ccc(NC(=O)N(C)C[C@@H]2OCc3cnnn3CCCC(=O)N([C@H](C)CO)C[C@@H]2C)cc1	none (no result: SENP6 block, SENP7 block, SENP8 block-2, PPC-1+TRAIL kill)
COc1ccc(N(CC(O)Cn2cnc3ccccc32)S(=O)(=O)c2ccc(C)cc2)cc1 (configuration not stated)	none
Cc1nnc(NC2=NCCC2)o1	none
COC/C=C/C1=CC2=CC(=O)C(C)(OC(=O)c3cnc4ccccc4n3)C(=O)C2=CN1c1ccc(CO)cc1 (configuration not stated)	none (no result: SENP8 block-1, TRAIL sens C8, PPC-1+TRAIL kill)
COc1ccc2[nH]c3c(c2c1)CCNC3=O	none (no result: PPC-1+TRAIL kill)
CCCCn1c(N)c(N(CC(C)C)C(=O)c2c(CC)noc2C)c(=O)[nH]c1=O	none (no result: PPC-1+TRAIL kill)
CC(NC(=O)c1ccccc1)c1ccc(F)cc1 (configuration not stated)	none
COc1ccc(NC(=O)c2ccccn2)cc1	SENP6 block 94, SENP7 block 91, TRAIL sens C8 74, SENP8 block-2 81, PPC-1+TRAIL kill 76 | SENP8 confirm 85 | SENP6 conf 86 | SENP7 confirm 98 | Casp3 select 95 | Luc interf 85
COc1ccc(-c2cc(=O)n(-c3nc4ccccc4[nH]3)[nH]2)cc1	SENP6 block 91, SENP8 block-2 87 | SENP8 confirm inactive | SENP6 conf 92 | SENP7 confirm 101 | Casp3 select 96 | Luc interf 54

Source: PubChem
